NALP1 yeast inh – inhibitors of NALP1 inflammasome in yeast. S. cerevisiae NALP1/ASC/caspase-1 growth, X-gal OD620, 72 h. inhibition, % at 10 µM. hit rate 0.61% among 280,000. AID 2071; in the data active = inhibition mostly above about 24%, no sharp cut-off; inactive = mostly below about 32%
Bfl-1 A1 inh – inhibitors of the anti-apoptotic protein A1, read as caspase activation; AID 2462; hit rate 0.066% among 330,000; caspase activation, % (concentration not given with the values); MEF A1-2A-BIM cells, Caspase-Glo 3/7 luminescence, 3 h; percent of clofoctol response, vehicle zero;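 active = over half of replicate activation scores above 10%, or exactly half above 10 with the replicate mean above 10; inconclusive = replicate mean below 10 yet half the replicates above 10; inactive = over half of replicates below 10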
NALP3 yeast inh – inhibitors of NALP3 inflammasome in yeast | Yeast reconstituted NLRP3/ASC/caspase-1, beta-gal luminescence, 24 h | inhibition, % at 10 µM | hit rate 0.39% among 330,000 | AID 2825;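 active = inhibition of 50% or more; inactive = inhibition below 50%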;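 also: plate controls were induced DMSO wells for no effect and uninduced yeast grown without galactose for full effect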
CHT block – inhibits the human high affinity choline transporter. hit rate 0.86% among 310,000. Q9GZV3. CHT-expressing cells, membrane potential dye, choline response; active compounds read low. B-score at 10 µM;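 active = B-score over 3 SD under the library average, and starting fluorescence ratio not unusually high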;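 also: choline stimulus applied at its EC90 after an EC20 pre-addition; B-score computed on integrated fluorescence ratio after choline addition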
Target sequence (Q9GZV3 whole entry, looked up): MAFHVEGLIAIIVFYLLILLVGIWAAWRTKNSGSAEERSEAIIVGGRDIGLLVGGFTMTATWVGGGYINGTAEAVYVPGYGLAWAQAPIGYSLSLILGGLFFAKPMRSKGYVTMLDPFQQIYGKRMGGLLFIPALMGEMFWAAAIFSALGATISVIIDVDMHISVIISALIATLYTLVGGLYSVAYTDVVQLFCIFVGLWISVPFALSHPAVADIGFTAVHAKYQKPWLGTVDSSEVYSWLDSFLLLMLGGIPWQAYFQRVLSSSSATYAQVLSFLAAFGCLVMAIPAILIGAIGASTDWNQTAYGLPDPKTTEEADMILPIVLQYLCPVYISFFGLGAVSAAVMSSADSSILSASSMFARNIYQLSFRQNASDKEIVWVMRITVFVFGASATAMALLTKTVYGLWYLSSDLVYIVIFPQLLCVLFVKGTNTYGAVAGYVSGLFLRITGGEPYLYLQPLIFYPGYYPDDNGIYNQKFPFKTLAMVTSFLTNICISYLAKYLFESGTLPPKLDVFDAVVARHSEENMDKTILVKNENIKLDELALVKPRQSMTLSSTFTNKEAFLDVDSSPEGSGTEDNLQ
Mot1-301 SUMO – blocks SUMOylation pathway, rescuing yeast Mot1-301 growth; AID 2716; S. cerevisiae Mot1-301 growth rescue, ATP luminescence, 38.5C; percent above DMSO median, 100 means doubled; growth rescue, % at 18.8 µM; hit rate 1% among 320,000;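 active = every valid replicate shows activation above 250% relative to neutral control wells; inactive = the rest, any valid replicate at or below 250%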;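 also: OY570 slx delta 5 strain wells were the positive control but not used for scaling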
CHT allo act – allosterically activates the human high affinity choline transporter | AID 488977 | B-score at 10 µM | hit rate 0.49% among 310,000 | CHT-expressing cells, membrane potential dye, choline EC20; active compounds read high; LV-AA mutant CHT in HEK293 cells | Q9GZV3;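 active = initial fluorescence not abnormally high and integrated response B-score, plate-corrected, over 3 SD above library mean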
CHT act confirm – confirmation of human choline transporter (CHT) activators | shares compounds with CHT allo act | CHT-expressing cells, membrane potential dye fluorescence (FDSS); % of choline EC20–EC90 response window; HEK293 expressing CHT LV-AA mutant; choline added at its EC20 | activation, % at 10 µM | hit rate 91% among 2,500 | AID 504833;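 active = primary screen active, with duplicate mean activation above negative control mean plus 3 SD, cut at about 11% in these data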
HEK293 MP dye – activity in parental HEK293 cells lacking CHT | shares compounds with CHT allo act | membrane potential dye fluorescence (FDSS); measured after EC20 choline addition | ratio readout change at 10 µM, hits read low | hit rate 62% among 2,500 | AID 623908;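 active = duplicate-averaged ratio beyond 3 SD from buffer wells, up or down, though filed actives are nearly all decreases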
Active calls of the source: *. Hits are enriched below; roughly 3% of the tested compounds scored in any of these assays.

COc1ccc(-c2cn3ccccc3n2)cc1OC was read as NALP1 yeast inh 7.5, Bfl-1 A1 inh -6.6, NALP3 yeast inh -0.9, CHT block inactive, Mot1-301 SUMO 0.0, CHT allo act inactive, CHT act confirm 21.1* and HEK293 MP dye -37.7*.
Screening O=C(CNC(=O)c1ccc(F)cc1)c1ccc(Cl)cc1 returned NALP1 yeast inh 38.3, Bfl-1 A1 inh -2.5, NALP3 yeast inh 16.2, CHT block inactive, Mot1-301 SUMO 79.7 and CHT allo act inactive.
Screening c1ccc(C[n+]2ccc3ccccc3c2)cc1 returned Bfl-1 A1 inh 0.6, NALP3 yeast inh 17.3, CHT block inactive, Mot1-301 SUMO -4.7, CHT allo act 6.31*, CHT act confirm 42.7* and HEK293 MP dye -48.2*.
`O=C(Cc1csc(N2CCOCC2)n1)N/N=C/c1ccc(O)c(O)c1O` gave NALP1 yeast inh -27.3.
For CC12CCC3c4ccc(O)cc4CCC3C1CCC2=O (configuration not stated) the results were Bfl-1 A1 inh 2.6, NALP3 yeast inh 40.4, CHT block inactive, Mot1-301 SUMO 97.9 and CHT allo act inactive.
`CC(C)(C)Nc1c2ccccc2nc2ccccc12` gave NALP1 yeast inh 6.7, Bfl-1 A1 inh 0.0, NALP3 yeast inh -3.4, CHT block inactive, Mot1-301 SUMO 1.8, CHT allo act inactive, CHT act confirm 36.9* and HEK293 MP dye -57.5*.
Screening Cc1sc2nc(CN3CCCC3)nc(N3CCC(C(N)=O)CC3)c2c1C returned NALP1 yeast inh 5.1, Bfl-1 A1 inh 0.6, NALP3 yeast inh 3.5, CHT block inactive, Mot1-301 SUMO 48.9, CHT allo act 8.89*, CHT act confirm 67.3* and HEK293 MP dye -53.6*.
CCN(CC)CCOC(=O)c1cccc(Br)c1 was read as NALP1 yeast inh 21.1, Bfl-1 A1 inh 0.7, NALP3 yeast inh 5.7, CHT block inactive, Mot1-301 SUMO 13.5 and CHT allo act inactive.
COc1cc2ncc(S(=O)(=O)c3ccccc3)c(N3CCC4(CC3)OCCO4)c2cc1OC was read as NALP1 yeast inh -1.6, Bfl-1 A1 inh -1.1, NALP3 yeast inh 23.8, CHT block inactive, Mot1-301 SUMO -2.0 and CHT allo act inactive.
COc1ccccc1-c1cc(C(F)(F)F)nc(S(=O)(=O)CCCC(=O)NCc2ccc(F)cc2)n1 was read as NALP1 yeast inh 14.4, Bfl-1 A1 inh 1.0, NALP3 yeast inh 7.9, CHT block inactive, Mot1-301 SUMO 7.4 and CHT allo act inactive.
`CCC(=O)N1CCN(c2ccnc3cc(Cl)ccc23)CC1` gave Bfl-1 A1 inh 0.2, NALP3 yeast inh 13.8, CHT block inactive, Mot1-301 SUMO 1.4, CHT allo act 7.56*, CHT act confirm 67.9* and HEK293 MP dye -62.7*.
`Cc1nn(C)c(Oc2cccc(Cl)c2)c1C(=O)Nc1ccc(F)cc1F` gave NALP1 yeast inh 5.8, Bfl-1 A1 inh 0.3, NALP3 yeast inh -0.6, CHT block inactive, Mot1-301 SUMO 12.5, CHT allo act inactive, CHT act confirm 29.8* and HEK293 MP dye inactive.
`CC(C)(C)c1ccc(C(=O)Nc2ccc(C(=O)NCc3cccnc3)cc2)cc1` gave NALP1 yeast inh 35.2, Bfl-1 A1 inh 0.7, NALP3 yeast inh 10.9, CHT block inactive, Mot1-301 SUMO 261.7 and CHT allo act inactive.
COc1ccc2nc(C)cc(N3CCOCC3)c2c1 was read as NALP1 yeast inh 1.7, Bfl-1 A1 inh 0.9, NALP3 yeast inh 11.7, CHT block inactive, Mot1-301 SUMO 8.5, CHT allo act inactive, CHT act confirm 67.8* and HEK293 MP dye -80.8*.
For O=C(/C=C/c1ccc([N+](=O)[O-])cc1)N1CCN(S(=O)(=O)c2cccs2)CC1 the results were NALP1 yeast inh -14.6, Bfl-1 A1 inh 0.8, NALP3 yeast inh 1.0, CHT block inactive, Mot1-301 SUMO 19.8 and CHT allo act inactive.
For COc1ccc(CC(=O)OCC(=O)NCc2ccco2)cc1 the results were Bfl-1 A1 inh -1.1, NALP3 yeast inh 3.0, CHT block inactive, Mot1-301 SUMO -18.1, CHT allo act 7*, CHT act confirm -5.5 and HEK293 MP dye inactive.
`CCOC(=O)c1sc2nc(SCC#N)n(CCCN3CCCC3=O)c(=O)c2c1C` gave NALP3 yeast inh 12.7, CHT block inactive, CHT allo act inactive, CHT act confirm 21.3* and HEK293 MP dye inactive.
For CC(=O)NCCC(=O)NCC1(N(C)Cc2ccccc2)Cc2ccccc2C1 the results were NALP1 yeast inh -19.2, Bfl-1 A1 inh 1.5, NALP3 yeast inh 23.4, CHT block inactive, Mot1-301 SUMO -6.0 and CHT allo act inactive.
`C/C(=N\NC(=O)c1cccc(N/N=C(\C)c2ccccc2)c1)c1ccccc1` gave NALP1 yeast inh 22.1, Bfl-1 A1 inh -2.7, CHT block inactive, Mot1-301 SUMO -24.1 and CHT allo act inactive.
`CCN(C[C@H]1N[C@@](C)(C(=O)OC)[C@H]2C(=O)N(Cc3ccccc3)C(=O)[C@@H]12)C(=O)Nc1ccc(F)cc1` gave Bfl-1 A1 inh -0.5, NALP3 yeast inh 10.1 and Mot1-301 SUMO 7.9.
For COc1ccc(CNC(=S)Nc2ccc3nc(N4CCN(C)CC4)cc(C)c3c2)cc1 the results were NALP1 yeast inh 0.8, Bfl-1 A1 inh 0.0, NALP3 yeast inh -7.0, CHT block inactive, Mot1-301 SUMO -16.8, CHT allo act 6.3*, CHT act confirm 32.3* and HEK293 MP dye -37.5*.
Screening Cc1nnc(C)c2c(C)n(-c3ccc4ncccc4c3)c(C)c12 returned NALP1 yeast inh 25.4*, Bfl-1 A1 inh -0.3, NALP3 yeast inh -6.0, CHT block inactive, Mot1-301 SUMO 15.2, CHT allo act inactive, CHT act confirm 41.4* and HEK293 MP dye -46.1*.
For CCCSc1nsc(NC(=O)C(c2ccccc2)c2ccccc2)n1 the results were NALP1 yeast inh -12.5, Bfl-1 A1 inh -0.5, NALP3 yeast inh 6.6, CHT block inactive, Mot1-301 SUMO 2.9 and CHT allo act inactive.
`C=CCn1c(C)cc(C(=O)COC(=O)/C=C/c2c(C)nn(C3CCS(=O)(=O)C3)c2Cl)c1C` (configuration not stated) gave Bfl-1 A1 inh 1.0, NALP3 yeast inh 8.2, CHT block inactive, Mot1-301 SUMO 6.9 and CHT allo act inactive.

Screening data as filed in PubChem BioAssay.
